In PubChem BioAssay (Tox21):
Results filed as inconclusive are left out. Unmarked numbers belong to inactive results. The call rests on the fitted dose curve; in most records, active means well fitted cell-killing curve with a large enough effect in the repeat runs; inconclusive means weak or mixed curves, or effect the other way; inactive means no such curve, though single readings can be large or run the other way.

Assay: qHTS assay for small molecule activators of the heat shock response signaling pathway - cell viability counter screen (AID 743209); further: nearly all actives have a fitted effect of over 50% in size
Settings: HSE-bla HeLa viability, CellTiter-Glo luminescence, 5 h; series mostly up to 62.6 µM; activity change, negative = cytotoxicity: at the top concentration
Excerpt: U.S. Tox21 Program National Center for Advancing Translational Sciences [NCATS] NIH Chemical Genomics Center [NCGC] U.S. Environmental Protection Agency [EPA] National Institutes of Environmental Health Sciences [NIEHS] National Toxicology Program [NTP] U.S. Food and Drug Administration [FDA] Tox21 Assay Overview: Various chemicals, environmental and physiological stress conditions may lead to the activation of heat shock response/ unfolded protein response (HSR/UPR). There are three heat shock transcription factors (HSFs) (HSF-1, -2, and -4) mediating transcriptional regulation of the human HSR. To identify the compounds that activate HSR signaling, HSE-bla HeLa cell line (Invitrogen, Carlsbad, CA, USA) containing a beta-lactamase reporter gene under the control of the heat shock response elements was used to screen Tox21 10K compound library. The cytotoxicity of the Tox21 compound library against the HSE-bla HeLa cell line was tested in parallel by measuring the cell viability using CellTiter-Glo assay (Promega, Madison, WI) in the same wells.
Tox21 Assay Protocol Summary: The CellSensor HSE-bla HeLa cells (Invitrogen, Carlsbad, CA, USA) were dispensed at 1500 cells/6uL/well into 1536-well black wall/clear bottom plates using a Multidrop combi (Thermo Fisher Scientific, Waltham, MA) dispenser. After the assay plates were incubated at 37 C and 5% CO2 overnight, 23 nL of compounds dissolved in DMSO, positive controls or DMSO only was transferred to the assay plate by a Pintool station (Kalypsys, San Diego, CA). The plates were incubated at 37 C for 5 h. After 1 uL of LiveBLAzerTM B/G FRET substrate was added using a Flying Reagent Dispenser (FRD, Beckman Coulter, Indianapolis, IN, USA), the plates were incubated at room temperature for 2.5 h, and fluorescence intensity was measured by an Envision plate reader (PerkinElmer, Shelton, CT). For cell viability readout that measures cytotoxicity, 3 ul/well of CellTiter-Glo reagent was added into the assay plates using a FRD. After 30 min incubation at room temperature, the luminescence intensity in the plates was measured using a ViewLux (PerkinElmer) plate reader.
On the % scale 0 is the no-effect control and ±100 the full control effect.

First: N#CC(O)c1ccccc1 (stereo not given)
Second: c1ccc(N2CCNCC2)cc1
The “activity change, negative = cytotoxicity” value of the first is higher: -1.23% for the first, -2.97% for the second.

Compared with `COC(=O)c1c(C(F)F)nc(C(F)(F)F)c(C2=NCCS2)c1CC(C)C`, `CCC(=O)C(CCN(C)C)(c1ccccc1)c1ccccc1` is lower in “activity change, negative = cytotoxicity” value: 6.58% for the first, -6.12% for the second.

Going from `CCOP(=S)(OCC)SCSP(=S)(OCC)OCC` to `CCOP(=S)(OCC)SCSc1ccc(Cl)cc1`, the “activity change, negative = cytotoxicity” value falls from -2.91% to -3.12%.

First: CCOC(=O)C(c1c(O)c2ccccc2oc1=O)c1c(O)c2ccccc2oc1=O
Second: O=C1CN=C(c2ccccc2)c2cc([N+](=O)[O-])ccc2N1
The “activity change, negative = cytotoxicity” value of the first is higher: -13.7% for the first, -17.9% for the second.

Compared with `CCOC(=O)NC(=S)Nc1ccccc1NC(=S)NC(=O)OCC`, `CCOP(=S)(OCC)Oc1cc(-c2ccccc2)on1` is higher in “activity change, negative = cytotoxicity” value: -5.13% for the first, 7.61% for the second.

Compared with `CNC(=O)Oc1c(C(C)(C)C)cc(C)cc1C(C)(C)C`, `COP(=S)(OC)Oc1c(Cl)cc(C)cc1Cl` is lower in “activity change, negative = cytotoxicity” value: 1.56% for the first, -3.55% for the second.

Compared with `CC(=O)Nc1cc([As](=O)(O)O)ccc1O`, `Oc1c(Cl)cccc1Cl` is lower in “activity change, negative = cytotoxicity” value: 1.43% for the first, -0.0145% for the second.

Compared with `Clc1ccccc1N1CCNCC1`, `OC(c1ccc(F)cc1)(c1cncnc1)c1ccccc1Cl` (stereo not given) is lower in “activity change, negative = cytotoxicity” value: 1.49% for the first, -3.51% for the second.

Compared with `NC(=O)O`, `CN(N=O)C(N)=O` is higher in “activity change, negative = cytotoxicity” value: -5.3% for the first, -3.8% for the second.

Going from `CCCCOP(=O)(O)OCCCC` to `CCCCP(CCCC)CCCC`, the “activity change, negative = cytotoxicity” value rises from -3.47% to 2.48%.

Going from `COc1cc2c(cc1OC)[C@@]13CCN4CC5=CCO[C@H]6CC(=O)N2[C@H]1[C@H]6[C@H]5C[C@H]43` to `C#CCN1C(=O)COc2cc(F)c(N3C(=O)C4=C(CCCC4)C3=O)cc21`, the “activity change, negative = cytotoxicity” value rises from -2.62% to -2.5%.

Compared with `CCCCN(CCCCO)N=O`, `CCS(=O)(=O)C(C)(C)S(=O)(=O)CC` is lower in “activity change, negative = cytotoxicity” value: 10.3% for the first, -0.993% for the second.

Compared with `C[C@]12CC[C@H]3[C@@H](CC=C4C[C@@H](O)CC[C@@]43C)[C@@H]1CC[C@@H]2O`, `O=C(N[C@H]1CN2CCC1CC2)c1cc2ccoc2cn1` is higher in “activity change, negative = cytotoxicity” value: -5.84% for the first, 2.23% for the second.

Going from `N#CCCC#N` to `CC(C)CP(=S)(S)CC(C)C`, the “activity change, negative = cytotoxicity” value rises from -3.13% to 16.4%.

Going from `NC(=S)C(N)=S` to `O=[N+]([O-])c1ccc2c3c(cccc13)CC2`, the “activity change, negative = cytotoxicity” value falls from 11.6% to -8.84%.

Going from `CN1C[C@@H](NS(=O)(=O)N(C)C)C[C@@H]2c3cccc4c3c(cn4C)C[C@H]21` to `O=NN1CCCCC1`, the “activity change, negative = cytotoxicity” value rises from -12.6% to 11.3%.

Compared with `CCCCC(=O)Cl`, `CCCCOC(=O)c1ccccc1N` is lower in “activity change, negative = cytotoxicity” value: 0.75% [at 81.1 µM] for the first, -2.14% [at 81.1 µM] for the second.

First: [Cl][Sn]([Cl])([Cl])[Cl]
Second: ClCC(Cl)Cl
The “activity change, negative = cytotoxicity” value of the first is lower: -4.62% [at 81.1 µM] for the first, -4.6% [at 81.1 µM] for the second.

First: O=C(Cc1ccccc1)OCc1ccccc1
Second: CC(=O)CC(c1ccc(Cl)cc1)c1c(O)c2ccccc2oc1=O (stereo not given)
The “activity change, negative = cytotoxicity” value of the first is lower: -1.11% [at 81.1 µM] for the first, 1.02% [at 81.1 µM] for the second.

In the case of `O=[N+]([O-])c1cccc2cccnc12`, the “activity change, negative = cytotoxicity” value was 11.4% [at 81.1 µM].

In the case of `CCN(CC)C(=O)[C@@H]1C=C2c3cccc4[nH]cc(c34)C[C@H]2N(C)C1`, the “activity change, negative = cytotoxicity” value was 6.38% [at 232 µM].
